WRN inhibitor – qHTS for Inhibitors of WRN Helicase; AID 651768, 2012; Bifunctional 3'-5' exonuclease/ATP-dependent helicase WRN (Homo sapiens), Q14191; WRN helicase unwinding, fluorescent forked duplex, kinetic; Potency, µM (series often up to 114 µM), most hits filed as inhibitors; hit rate 0.46% among 360,000; also: nearly all actives have a fitted effect of over 55% in size
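Screening of the MLSMR collection measured strand separation of a quenched forked DNA duplex (100 nM) by 20 nM WRN with 2 mM ATP, all final. Compounds were preincubated with enzyme 15 min at room temperature.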
Pol eta inh – qHTS for Inhibitors of Polymerase Eta; DNA polymerase eta (Homo sapiens), Q9Y253; recombinant Pol eta, fluorescent DNA replication assay; Potency, µM (series often up to 114 µM), hits mostly inhibitors; hit rate 1.2% among 390,000
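Fluorescent replication assay: 50 nM final substrate added after a 15 min room-temperature compound preincubation with 10 nM enzyme. Signal taken at 0 min and again at 10 min.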
POLK inh – qHTS for Inhibitors of Polymerase Kappa | DNA polymerase kappa (Homo sapiens), Q9UBT6 | purified Pol kappa, fluorescent DNA synthesis assay, 10 min | Potency, µM (titrated, usually from 107 µM), usual class: inhibitors | hit rate 0.53% among 400,000 | AID 588579, 2011
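First, compounds were pin-transferred onto 10 nM Pol kappa. After 15 min at room temperature, substrate was added to 50 nM final. Fluorescence was then measured kinetically at 0 and 10 min.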
Pol iota inh – qHTS for Inhibitors of Polymerase Iota | DNA polymerase iota (Homo sapiens), Q9UNA4 | Pol iota fluorescent replication assay, 10 min | Potency, µM (series often up to 115 µM), hits mostly inhibitors | hit rate 1% among 390,000 | AID 588590, 2011
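Fluorescent replication assay read twice, at 0 min and 10 min after adding 50 nM (final) substrate. Enzyme (10 nM) and compounds were first incubated 15 min at room temperature; enzyme-free buffer wells were negative controls.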
Pol beta inh – qHTS Assay for Inhibitors of DNA Polymerase Beta. Pol beta primer extension/strand displacement, fluorescence kinetic. Potency, µM (top dose mostly 114 µM), actives largely listed as inhibitors. hit rate 1.3% among 340,000. AID 485314, 2010
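Pol beta (10 nM) was preincubated with compound for 15 min at room temperature. The reaction was then started with 50 nM substrate and read immediately and after a further 10 min at room temperature.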
L3MBTL1 inh – qHTS Assay for the Inhibitors of L3MBTL1; AID 485360, 2010; AlphaScreen L3MBTL1–H3K9me1 peptide binding; Potency, µM (doses to about 57.1 µM), actives largely listed as inhibitors; hit rate 0.66% among 230,000; also: nearly all actives have a fitted effect of over 60% in size
Target sequence (Q9Y468 whole entry, looked up): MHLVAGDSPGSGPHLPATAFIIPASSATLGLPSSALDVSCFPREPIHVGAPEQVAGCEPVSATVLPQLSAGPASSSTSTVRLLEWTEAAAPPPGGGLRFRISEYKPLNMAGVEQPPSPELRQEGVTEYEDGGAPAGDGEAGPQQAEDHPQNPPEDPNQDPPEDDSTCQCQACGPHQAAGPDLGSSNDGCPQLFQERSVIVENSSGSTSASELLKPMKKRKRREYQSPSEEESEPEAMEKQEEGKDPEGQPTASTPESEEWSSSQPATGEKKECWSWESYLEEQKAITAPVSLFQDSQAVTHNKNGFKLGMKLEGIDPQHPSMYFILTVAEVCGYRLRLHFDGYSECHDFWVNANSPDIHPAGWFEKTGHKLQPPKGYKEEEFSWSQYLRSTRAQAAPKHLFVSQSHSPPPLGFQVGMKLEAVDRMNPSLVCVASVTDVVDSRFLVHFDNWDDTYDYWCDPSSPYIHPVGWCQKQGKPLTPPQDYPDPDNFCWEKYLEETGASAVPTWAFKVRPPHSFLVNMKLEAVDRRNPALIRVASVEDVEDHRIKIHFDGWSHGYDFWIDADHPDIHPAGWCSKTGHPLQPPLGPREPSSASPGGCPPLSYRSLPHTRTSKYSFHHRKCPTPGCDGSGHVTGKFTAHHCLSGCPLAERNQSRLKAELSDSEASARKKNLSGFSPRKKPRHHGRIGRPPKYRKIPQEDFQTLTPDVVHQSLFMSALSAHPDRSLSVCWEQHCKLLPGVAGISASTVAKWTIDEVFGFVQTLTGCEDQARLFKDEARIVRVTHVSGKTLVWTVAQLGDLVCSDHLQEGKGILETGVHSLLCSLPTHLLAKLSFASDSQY
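First, the protein-peptide complex forms for 30 min at room temperature (L3MBTL1 50 nM, biotinylated H3K9me1 peptide 75 nM). Next, compounds are pin-transferred and incubated 30 min. Finally, AlphaScreen beads are added and read after 30 min.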
Of the large screens only hits and unclear results are named; the others gave an inactive call. The list is not random: actives were taken first. Their share in the collection is about 2.5%. Calls follow the shape of the dose curve; as a rule, active = well fitted curve in the direction sought with a large enough effect; inconclusive = small, poorly fitted or top-dose-only effect, or another doubt; inactive = no such curve, though single readings can be large; an effect the other way counts as inactive or inconclusive.

O=C(Nc1cccc(S(=O)(=O)NC2=NCCCCC2)c1)c1cc(-c2ccccc2)nc2ccccc12	none
C/C(=N/NC(=O)c1nnn(-c2nonc2N)c1COc1ccccc1)c1ccccc1	none (no result: L3MBTL1 inh)
CC(C)(C)C(=O)COC(=O)c1ccc(O)cc1	none
COc1cc(OC)c2ccc(=O)oc2c1C(CC(=O)N1CCCCC1)c1ccc2c(c1)OCO2 (stereo not drawn)	POLK inh inconclusive, Pol iota inh 89.1µM (no result: WRN inhibitor, Pol eta inh, Pol beta inh, L3MBTL1 inh)
COC(=O)c1ccc(CS(=O)(=O)c2ccc(F)cc2)o1	Pol eta inh 22µM, POLK inh inconclusive, Pol beta inh 35µM (no result: L3MBTL1 inh)
C#CCOCCOCCOCCNc1nc(N2CCN(C(=O)[C@H](Cc3cc4ccccc4[nH]3)n3cc([C@@H](N)CC(C)C)nn3)CC2)nc(N2CCN(C(=O)[C@H](Cc3cc4ccccc4[nH]3)n3cc([C@@H](N)CC(C)C)nn3)CC2)n1	Pol iota inh inconclusive, Pol beta inh 28.2µM, L3MBTL1 inh inconclusive
Cn1c(/C(C#N)=C/c2ccccc2Br)nc2ccccc21	POLK inh inconclusive, Pol iota inh 79µM (no result: WRN inhibitor, Pol eta inh, L3MBTL1 inh)
COc1ccc(CCNC(=O)c2cc3c(=O)n4ccccc4nc3n(CCCN3CCOCC3)c2=N)cc1OC	Pol iota inh inconclusive, Pol beta inh 35µM (no result: L3MBTL1 inh)
CC(=O)c1c(C)[nH]c(C(=O)COc2ccc3ccc(=O)oc3c2)c1C	Pol eta inh 35µM, Pol iota inh inconclusive, L3MBTL1 inh inconclusive (no result: Pol beta inh)
CN1C(=O)C(C)(C)c2cc(S(=O)(=O)NCC3CCC(C(=O)NCc4ccc(F)cc4)CC3)ccc21 (stereo not drawn)	none (no result: L3MBTL1 inh)
CCN(CC)S(=O)(=O)c1ccc2c(c1)c(=O)c(C(=O)N1CCN(c3ccccc3)CC1)cn2C	none
Cc1cc(O)c(NC(=O)c2ccco2)cc1C	none
COc1ccc(-c2nnn(CC(=O)N3CCOCC3)n2)cc1	none (no result: L3MBTL1 inh)
O=C(NCCC1=CCCCC1)c1cc(S(=O)(=O)N2CCOCC2)ccc1Cl	none (no result: Pol beta inh)
CCCc1ccc(S(=O)(=O)N2CCN(C(=O)CN3C(=O)NC(C)(C4CC4)C3=O)CC2)cc1 (stereo not drawn)	none (no result: POLK inh, Pol iota inh, Pol beta inh, L3MBTL1 inh)
CCOC(=O)C(=CNNc1cccc(Cl)c1)C(=O)OCC	WRN inhibitor 50µM
Oc1cc(CNCc2ccccc2)c(O)cc1CNCc1ccccc1	Pol eta inh inconclusive, POLK inh 79µM, Pol iota inh inconclusive (no result: Pol beta inh, L3MBTL1 inh)
CC(=O)Oc1ccc(N2C(=O)C3C(C2=O)C(C(=O)c2ccc(Cl)cc2)N2CCCC32)cc1 (stereo not drawn)	none
O=C1CC(C(=O)Nc2ccc(O)c(C(=O)O)c2)C(c2ccccc2)O1 (stereo not drawn)	Pol eta inh 50µM, Pol iota inh inconclusive
CCC(=O)Oc1ccc(C/C(=N\O)c2ccc(O)cc2O)o1	Pol eta inh 79µM, POLK inh 28µM, Pol iota inh 20µM, Pol beta inh inconclusive, L3MBTL1 inh 32µM
COc1cccc(-c2nc(SCc3ccc(C)cc3)n3[nH]c(=O)cc3n2)c1	Pol iota inh 89.1µM, Pol beta inh inconclusive (no result: WRN inhibitor, L3MBTL1 inh)
CCn1c(C)cc(/C=C2\NC(=O)N(Cc3ccc(Cl)cc3)C2=O)c1C	none
CC(=O)c1cccc(-c2ccnc3c2CC(C(=O)Nc2cccnc2)O3)c1 (stereo not drawn)	none (no result: Pol eta inh, POLK inh, Pol iota inh, Pol beta inh, L3MBTL1 inh)
Cc1ccc(S(=O)(=O)NC(=O)c2ccc(-c3ccc(-c4ccccc4)cc3)o2)c(C)c1	Pol beta inh 56µM (no result: WRN inhibitor, Pol eta inh, POLK inh, Pol iota inh)
O=C(Nc1nnc(SCc2ccc(F)cc2)s1)C1Cc2ccccc2CN1C(=O)c1ccco1 (stereo not drawn)	WRN inhibitor inconclusive, Pol eta inh 22µM, POLK inh inconclusive, Pol iota inh inconclusive
COc1ccc(CC2NCCC3=CC(=O)CCC32)cc1O (stereo not drawn)	POLK inh inconclusive, Pol iota inh 56.2µM (no result: WRN inhibitor, Pol beta inh, L3MBTL1 inh)
CC(/C=C/C1(O)C(C)CC(O)CC1(C)C)OC1OC(CO)C(O)C(O)C1O (stereo not drawn)	Pol eta inh 35µM, POLK inh 56µM, Pol iota inh inconclusive, Pol beta inh 25µM (no result: L3MBTL1 inh)
N#C/C(=C\c1ccc[nH]1)C(=O)Nc1ccccc1[N+](=O)[O-]	Pol eta inh inconclusive, POLK inh inconclusive, Pol iota inh 71µM (no result: L3MBTL1 inh)
CC(=O)c1c(C)[nH]c(C(=O)COc2cc(C)cc(C)c2)c1C	none
